Assay outcomes (PubChem BioAssay)
Mdm2-MdmX inh: human Mdm2/MdmX binding inhibition | actives 3% (n = 330,000) | O15151+Q00987 | inhibition, % at 8 µM | SaOS-2 split-luciferase Mdm2/MdmX complementation, luminescence;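 active means inhibition of at least 50% at 8 µM in the primary screen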
Jurkat NFkB inh: lowers PMA/ionomycin-induced NF-kB signal in Jurkat cells; PMA/ionomycin-induced NF-kB luciferase reporter, luminescence; inhibition, % at 4 µM; actives 0.53% (n = 330,000); AID 435003; in the data active means inhibition above about 50%
697 NFkB inh: lowers PMA/ionomycin-induced NF-kB signal in 697 B cells | 697 B-cell NF-kB luciferase reporter, 16 h | inhibition, % at 4 µM | actives 0.33% (n = 330,000) | AID 435022; in the data active means inhibition above about 35%
Gli-Sufu antag: blocks Gli-Sufu signaling in a luciferase reporter. actives 0.74% (n = 340,000). AID 588413. inhibition, % at 5 µM. Sufu-KO-LIGHT fibroblasts, Gli luciferase reporter luminescence;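 active means inhibition above about 55%, limit read from the data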
CSC inhib: blocks cancer stem cells. inhibition, % at 7.5 µM. cancer stem cell-like cells viability, luminescence. AID 2717. actives 1.1% (n = 300,000); in the data active means inhibition above about 75%; tested in HMLE shEcad cells
Beta apoptosis: blocks beta cell apoptosis. actives 0.8% (n = 300,000). INS-1E cytokine-induced death, ATP luminescence, 48 h; percent of positive-control rescue, neutral wells zero. protection from apoptosis, % (concentration not given with the values);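 active means Every replicate reaches about 75%, or at least half do and their mean reaches it too, limit read from the data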;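 further: higher means more ATP so stronger rescue from cytokine killing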
Mdm2-MdmX conf: human Mdm2/MdmX binding inhibition, confirmed; shares compounds with Mdm2-MdmX inh; luminescent assay; inhibition, % at 8 µM; actives 55% (n = 10,000); AID 489028; in the data active means inhibition above about 40%
Full FLuc ctr: counter-screen for Mdm2/MdmX inhibitors: full-length luciferase; shares compounds with Mdm2-MdmX inh; SaOS-2 full-length luciferase counterscreen, luminescence; inhibition, % at 8 µM; actives 77% (n = 6,200);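 active means mean inhibition at 8 µM reaching about 37%, which flags the compound as non-specific, limit read from the data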;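 further: p53-null SaOS-2 cells with luciferase driven by a doxycycline-inducible promoter; compound on cells about two nights before reading with doxycycline added after day one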
Numbers stand for hits; - = inactive; . = no result given. Only some compounds are listed: those with a hit (about 4.5% of all), similar ones and a draw of the others.

SMILES	Mdm2-MdmX inh	Jurkat NFkB inh	697 NFkB inh	Gli-Sufu antag	CSC inhib	Beta apoptosis	Mdm2-MdmX conf	Full FLuc ctr
COc1cc(CN(C)C(=O)C(=O)c2c[nH]c3ccccc23)ccc1O	.	.	.	-	.	.	.	.
COc1ccc(/C=C/C(=O)Nc2ccc3nc4n(c(=O)c3c2)CCCC4)cc1OC	59.8	-	-	-	-	-	-	.
COc1ccc(Cn2cc3c(-c4ccc(F)cc4)nnc-3c3cc(OC)c(OC)cc32)cc1	100.3	-	-	-	-	99.6	96.2	68.2
CCN(CC)c1ccc(/C=N/NC(=O)CCC(=O)NCc2ccccc2)c(O)c1	71.4	-	-	-	82.2	97.8	76.1	-
CN1CCN(S(=O)(=O)c2ccc(NC(=O)Nc3cccc(Cl)c3)cc2)CC1	-	-	-	-	.	-	.	.
CC1=NN(c2nc(-c3ccc(C)cc3)cs2)C(=O)C1N=Nc1cccc(O)c1 (stereo not drawn)	-	-	-	-	-	-	.	.
C#CCOCCOCCOCCNc1nc(N2CCN(C(=O)CCCCCCCCCCNC(=O)[C@@H](CCSC)n3cc(CCO)nn3)CC2)nc(N2CCN(C(=O)CCCCCCCCCCNC(=O)[C@H]([C@@H](C)CC)n3cc(CCCCN=C(N)N)nn3)CC2)n1	-	-	-	-	-	-	.	.
COc1cc(/C=N\NC(=O)c2ccc(-c3ccccc3)cc2)ccc1OCC(N)=O	50.2	-	-	-	-	-	-	.
Cc1ccc(C(=O)/C=C/Nc2ccccn2)cc1	55	-	-	-	-	-	-	.
O=C(CSc1nc2ncc(Cl)cc2[nH]1)N1CCC(Cc2ccccc2)CC1	-	-	-	-	-	-	.	.
CCCOc1ccc(-c2nc(C#N)c(NCCCn3ccnc3)o2)cc1	-	-	-	-	-	-	.	.
Cc1cc(C)c2c(N)c(C(=O)c3ccccc3)sc2n1	-	-	-	-	-	-	.	.
COC(=O)Nc1nc(-c2ccccc2)c(C(=O)c2ccc(Cl)cc2)s1	61	-	-	-	-	-	55	88
Cc1nc2sc(C(N)=O)c(N)c2c(C)c1CC(=O)c1ccccc1	58	-	-	-	-	-	62	-
C#CCOCCOCCOCCNc1nc(N2CCN(C(=O)CCCCCCCCCCNC(=O)[C@H](CCCCN)n3cc(C)nn3)CC2)nc(N2CCN(C(=O)CCCCCCCCCCNC(=O)[C@@H]([C@H](C)CC)n3cc(CCCCCN)nn3)CC2)n1	100	-	-	.	168	94	100	-
COc1cccc(OC)c1NC(=O)C1CCCN1C(=O)Nc1ccccc1F (stereo not drawn)	-	-	-	-	.	.	.	.
COc1ccc(OCC(=O)Nc2cc3oc4ccccc4c3cc2OC)cc1	93	-	-	-	-	-	67	89
CCOC(=O)C1(CCOc2ccccc2)CCN(Cc2ccc(O)c(OCC)c2)CC1	-	-	-	-	-	-	.	.
Cc1cc(C)c(C)c(S(=O)(=O)NCCCn2ccnc2)c1C	-	-	-	-	-	-	.	.
O=C(Nc1ccc(S(=O)(=O)N2CCCC2)cc1)c1ccc(CN2CCOCC2)cc1	-	-	-	-	-	-	.	.
Cc1cc(N2O[C@]34C=C[C@]25C[C@@H](O)CC[C@]5(C)C3CC[C@]2(C)[C@@H]([C@H](C)/C=C/[C@H](C)C(C)C)CC[C@H]24)no1 (stereo partly drawn)	90.7	.	-	-	.	.	-	.
COc1cc2sc(-c3ccccc3OC)c(-c3ccc(OCCN4CCCCC4)cc3)c2cc1OC	100	-	-	-	104	124	43	56
Cc1ccc(C(=O)OCn2ncc(Cl)c(Cl)c2=O)cc1	90	-	-	-	.	101	100	-
CC(Sc1nncn1C)C(=O)Nc1ccc2ccccc2c1 (stereo not drawn)	-	-	-	-	.	.	.	.
COc1ccccc1C(=O)NC(=O)Nc1c(C)cc(C)cc1C	-	-	-	-	-	-	.	.
OCCNc1nnc(-c2ccccc2)c(-c2ccccc2)n1	-	-	-	-	-	-	.	.
COc1ccc(CC(=O)Nc2ccc(-c3nc4cc(C)ccc4o3)c(O)c2)cc1OC	92	-	-	-	-	-	47	115
Cc1ccccc1Nc1nc(N)nc(CCl)n1	94	-	-	-	-	-	91	40
